LMP1 NFkB inh: EBV LMP1-driven NF-kappaB luciferase reporter inhibitors, primary screen, cell-based, luminescence, single point; LMP1-induced NF-kappaB luciferase reporter cells; inhibition, % at 12.5 µM; 350,000 compounds, 0.69% hits; in the data active = inhibition above about 41%;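 note: 0% = neutral control wells and 100% = reference inhibitor control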
TWEAK-Fn14 inh: inhibitors of TWEAK-Fn14 signaling, primary screen, luciferase reporter cells, uHTS. inhibition, % at 10 µM. 360,000 compounds, 2% hits. TWEAK-stimulated Fn14 reporter cells, luciferase luminescence, 8 h; in the data active = inhibition above about 50%
MITF TRPM1 inh: inhibitors of MITF-dependent TRPM1 promoter reporter, primary screen, cell-based, SK-MEL-5, single point, luciferase; SK-MEL-5 TRPM1 promoter luciferase, 24 h; inhibition, % at 12.5 µM; 330,000 compounds, 0.83% hits;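 active = mean inhibition across replicates of 60% or more, whatever share of single replicates reaches that level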
TROY signal inh: inhibitors of TROY-driven NF-kB signaling, primary screen, Q293 LMP1-TROYcd cells, NF-kB luciferase, uHTS; Q293 LMP1-TROYcd NF-kB luciferase reporter, 4 h; 360,000 compounds, 0.98% hits; inhibition, % at 10 µM;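 active = compounds whose plate-normalised and pattern-corrected inhibition of the luciferase reporter signal at the single screening dose is 50% or more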
Peg3 promoter: Peg3 promoter-driven luciferase inhibitors, primary screen, cell-based, HeLa, luciferase luminescence. HeLa PEG-Prom luciferase reporter, overnight. inhibition, % at 20 µM. 360,000 compounds, 1.7% hits. AID 588405, 2011;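 active = inhibition of at least 50% at 20 µM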
Shn3 3UTR inh: reduction of Shn3 3'UTR firefly luciferase signal, primary screen, Schnurri-3 inhibitor project, cell-based, Clone20 osteoblasts, set 2. Clone20 osteoblast Shn3 3'UTR firefly luciferase, 24 h. inhibition, % at 12.5 µM. 360,000 compounds, 0.52% hits. AID 588674, 2011;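 active = mean inhibition of at least 75% with every replicate also reaching 75%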;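 note: 0% = median of neutral control wells and 100% = pilot-screen positive control compound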
Active calls of the source: *; nt = no result given. This is a sample that favours compounds with a hit; in the whole collection about 4.1% have one here.

SMILES	LMP1 NFkB inh	TWEAK-Fn14 inh	MITF TRPM1 inh	TROY signal inh	Peg3 promoter	Shn3 3UTR inh
Cc1cccc(NC(=S)N(CCN2CCOCC2)Cc2cc3cc4c(cc3[nH]c2=O)OCCO4)c1	-6	67*	4	73*	28	23
Cc1ccc(OCC(=O)N/N=C\c2cccn2C)c([N+](=O)[O-])c1	-3	-19	-23	-16	-166	-28
NC(COCc1ccccc1)c1csc(NC(=O)Nc2cccc(C(F)(F)F)c2)n1 (stereo not drawn)	nt	-15	nt	-1	100*	59
CCOC(=O)c1cnc(-n2nc(C)cc2C)nc1NNc1nc(C)cc(C)n1	-1	18	14	-6	-20	-22
CC(C)(C)c1ccc(C(=O)N2CCN(C(=O)c3cccs3)CC2)cc1	-7	-2	1	-9	-11	7
FC(F)(F)c1cccc(N2CCN(c3ccc4nnc(-c5ccccc5)n4n3)CC2)c1	-2	-28	-9	-9	19	24
CCCCOc1ccc(-c2cnc3ccccc3n2)cc1	16	79*	-18	52*	-284	36
CC1CCCN(c2ccc3nc4ccccc4c(=O)n3n2)C1 (stereo not drawn)	24	37	20	66*	-18	-9
CC(C)c1ccc(NC(=O)CSc2nc(=O)[nH]c3c2CCCC3)cc1	-7	16	19	6	16	16
N#Cc1ccc(C(=O)NC2CCCCCCC2)cc1	-24	-16	-106	-27	-251	-55
O=Cc1ccc(Sc2nnc(-c3ccccc3)o2)c([N+](=O)[O-])c1	9	-21	-17	-1	11	-11
CCOc1ccccc1NC(C)C(=O)NC(=O)NC1CCCCC1 (stereo not drawn)	-1	-3	9	1	0	19
O=C(O)C1CCC(=O)N1Cc1ccc(F)cc1 (stereo not drawn)	-5	50*	8	7	9	-4
COc1ccccc1NC(=O)c1oc2ccccc2c1C	-21	-39	nt	-60	-222	-71
COc1cccc(/C=N/NC(=O)c2ccc3nc[nH]c3c2)c1O	14	-15	5	-15	0	16
O=C(O)c1ccc(N=Nc2c(O)ccc3ncccc23)cc1	-33	59*	29	-16	-9	28
CN(C)CCCNc1nc2cc(-c3cccc(Cl)c3)sc2c(=O)n1C	nt	-47	nt	-19	91*	-15
CCOC(=O)C/C(C)=N\Nc1nc(-c2ccccc2)cs1	-6	51*	4	40	-44	-28
FC(F)(F)C1=Nc2cccc3cccc(c23)N1	-4	12	34	-7	111*	-4
O=C(CCl)Nc1cc2[nH]c(=O)[nH]c2cc1Br	3	-15	57	9	88*	-26
C=C(c1ccccc1O)n1ccnc1	-1	20	7	3	3	-12
CC1CCCCN1CCCNC(=O)CN1C(=O)c2cccnc2Oc2ccc(Cl)cc21 (stereo not drawn)	0	-26	-5	-2	-10	5
CC(C)COC(=O)N(C)C[C@@H]1OCc2cnnn2CCCC(=O)N([C@H](C)CO)C[C@@H]1C	-7	-4	nt	0	3	-19
CCC(C)N(CCNC(=O)c1ccc2c(c1)NC(=O)c1ccccc1S2)C1CCCCC1 (stereo not drawn)	-10	10	11	-4	76*	22
CCCC(=O)NCCCc1nc2ccccc2[nH]1	87*	3	9	-12	10	-23
SMILES	LMP1 NFkB inh	TWEAK-Fn14 inh	MITF TRPM1 inh	TROY signal inh	Peg3 promoter	Shn3 3UTR inh
CCCCCSc1nc2c(c(=O)[nH]c(=O)n2C)n1CC	82*	-7	-12	-2	-10	-2
CN(C)S(=O)(=O)c1ccc(C(=O)OCc2nnc(-c3ccccc3)o2)cc1	4	-9	10	-4	-20	-14
CCOc1ccc(N(CC(=O)Nc2c(C)cccc2C)S(=O)(=O)c2c(C)[nH]c(=O)[nH]c2=O)cc1	1	80*	-1	12	-8	-3
COc1ccc2[nH]c3c(N4CCC(O)(c5cccc(C(F)(F)F)c5)CC4)ncnc3c2c1	30	75*	35	64*	57*	24
CC(OC(=O)CNC(=O)c1sc2ccccc2c1Cl)c1ccccc1 (stereo not drawn)	6	-42	nt	-8	-41	-28
NS(=O)(=O)c1ccc(N/N=C/c2cn(-c3ccccc3)nc2-c2ccccc2)c([N+](=O)[O-])c1	-17	-21	77*	32	38	nt
COC(=O)c1ccccc1NC(=O)c1ccco1	3	-3	-3	9	-1	-3
Cc1c(Cl)c(=O)oc2cc(OCC(=O)NCc3cccs3)ccc12	-2	-21	-4	-5	9	-11
O=C(NNc1ccccc1[N+](=O)[O-])Nc1ccccc1	5	10	5	28	7	-32
COc1ccccc1-c1oc2ccccc2c1C#CC1(O)CCCCC1	-16	-2	-10	6	5	-9
O=[N+]([O-])c1ccc2nc(NS(=O)(=O)c3ccc(F)cc3)sc2c1	-3	11	5	0	15	-9
Cc1[nH]c(C)c(S(=O)(=O)NCc2ccc(N(C)C)cc2)c1C(=O)N1CCCC1	-8	18	7	6	-16	7
Cc1ccc(C(=O)N/C(=C\c2ccccc2)C(=O)NCC2CCCO2)cc1 (stereo not drawn)	2	13	-2	1	4	-8
COC(=O)c1ccccc1NC(=O)c1ccccc1OC	19	-3	-13	3	-26	-1
O=C(O)c1cc(/C=N\O)ccc1OCc1ccccc1	-8	-1	2	-22	-26	-21
CC(=O)N1CCc2c(sc(NC(=O)C3CC3)c2-c2nc3ccccc3s2)C1	-11	-51	4	-9	0	3
Cc1nnc(NC(=O)CSc2cn(CCNC(=O)c3ccccc3)c3ccccc23)s1	-4	25	nt	20	-32	10
CN(CCC#N)C(=S)Nc1ccc(F)cc1	57*	-6	6	7	6	6
O=C(CC1SC(N2CCCC2)=NC1=O)Nc1ccc(C(=O)NCCOc2ccccc2F)cc1 (stereo not drawn)	-18	-8	-26	-29	-96	-10
